Results on eight compounds are retold here after PubChem BioAssay (NCI).

SMILES strings stand for the structures. About 83,000 compounds went through this panel and 20% of them were active in at least one assay; those are over-represented in the sample as a whole.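 How to read the values: 0–100, growth inhibition (40 = 60% inhibited); 0, no net growth; -100 to 0, cell death (-40 = 40% of starting cells died; -100 = all dead).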 A number with no mark means an inactive call. Activity calls are given as the source filed them. The calls were made as follows: active = growth percent below 10; inactive = the rest.

Holding throughout (assay): NCI-60 one-dose screen, 48 h (100 = growth as untreated, 0 = no growth, -100 = all killed)
The subject of one assay is SK-MEL-2 melanoma. The settings on record: 10 µM unless noted.
A further assay relates to EKVX NSCLC. The settings on record: 10 µM unless noted.
The test system of a further assay is SN12C renal. To be noted: 10 µM unless noted.
The test system of the next assay is UO-31 renal. To be noted: 10 µM unless noted.
For another assay, the system named is TK-10 renal. To be noted: 10 µM unless noted.
The next assay has as its system ACHN renal. The settings on record: 10 µM unless noted.
Another assay has as its system CAKI-1 renal. The settings on record: 10 µM.
Another assay concerns A498 renal. To be noted: 10 µM unless noted.
Another assay deals with CCRF-CEM leukemia. The settings on record: 10 µM unless noted.
The test system of the next assay is MOLT-4 leukemia. To be noted: 10 µM unless noted.
A further assay has as its system SR leukemia. The settings on record: 10 µM unless noted.
The test system of another assay is RPMI-8226 leukemia. The settings on record: 10 µM unless noted.
The subject of a further assay is OVCAR-8 ovarian. To be noted: 10 µM unless noted.
The subject of the next assay is OVCAR-5 ovarian. To be noted: 10 µM unless noted.
The next assay has as its system OVCAR-4 ovarian. To be noted: 10 µM unless noted.
A further assay deals with SK-OV-3 ovarian. To be noted: 10 µM unless noted.
The subject of another assay is IGROV1 ovarian. To be noted: 10 µM unless noted.
The next assay relates to OVCAR-3 ovarian. The settings on record: 10 µM unless noted.
Another assay has as its system HS 578T breast. The settings on record: 10 µM unless noted.
The subject of the next assay is NCI/ADR-RES ovarian. To be noted: 10 µM unless noted.

Take `Fc1ccc(-c2cc3nc(C(Cl)Cl)nc(-c4cccs4)n3n2)cc1`: the growth with SK-MEL-2 melanoma is 87.7%; in the assay on EKVX NSCLC, 6.21% (active); with SN12C renal it was 64.5%; in the assay on UO-31 renal, 40.6%; with TK-10 renal, 7.64% (active); in the assay on ACHN renal, -19.9% (active). Moreover, the growth in the assay with CAKI-1 renal was -20.4% (active); with A498 renal it was -20.7% (active); in the assay with CCRF-CEM leukemia, 86%; in the assay with MOLT-4 leukemia, 65.4%; with SR leukemia it was 83.8%; in the assay on RPMI-8226 leukemia, -3.54% (active). Further, the growth with OVCAR-8 ovarian was 24%; in the assay with OVCAR-5 ovarian, 9.21% (active); with OVCAR-4 ovarian, 29.8%; in the assay on SK-OV-3 ovarian, 32%; with IGROV1 ovarian it was 61.2%; in the assay with OVCAR-3 ovarian it was -26.2% (active). Further, the growth in the assay on HS 578T breast is -5.63% (active); with NCI/ADR-RES ovarian, 5.56% (active).

Consider `Oc1ccccc1-c1nnc(SCc2ccc(O)c3ncccc23)n1-c1ccccc1`, for which the growth was 23.1% in the assay with SK-MEL-2 melanoma; -0.459% (active) with EKVX NSCLC; 14.5% in the assay with SN12C renal; -9.38% (active) in the assay with UO-31 renal; 18.9% with TK-10 renal; 8.88% (active) in the assay on ACHN renal. Also, the growth in the assay with CAKI-1 renal is 11.3%; with A498 renal, -6.54% (active); in the assay with CCRF-CEM leukemia it was 7.6% (active); in the assay with MOLT-4 leukemia, 18%; with SR leukemia, 25.2%; in the assay with RPMI-8226 leukemia it was 12.2%. For the same compound, the growth was 15.5% with OVCAR-8 ovarian; 33% in the assay on OVCAR-5 ovarian; 16.3% in the assay on OVCAR-4 ovarian; 8.88% (active) in the assay on SK-OV-3 ovarian; 6.65% (active) in the assay with IGROV1 ovarian; 18.7% in the assay on OVCAR-3 ovarian. Also, the growth in the assay with NCI/ADR-RES ovarian is 6.23% (active).

On to `CCn1c2ccc(/C=N/OCCCN(C)C)cc2c2cc(/C=N/OCCCN(C)C)ccc21`, for which the growth in the assay on SK-MEL-2 melanoma was 125%; with EKVX NSCLC it was 48.6%; in the assay with SN12C renal it was 63.6%; with UO-31 renal, -90.4% (active); in the assay with TK-10 renal, 132%; in the assay on ACHN renal, -15.5% (active). The growth in the assay with CAKI-1 renal was -16.5% (active); in the assay with A498 renal, 54.1%; in the assay with CCRF-CEM leukemia, 9.36% (active); with MOLT-4 leukemia, 0.746% (active); in the assay on SR leukemia, -40.8% (active); with RPMI-8226 leukemia, -15.9% (active). The growth in the assay with OVCAR-8 ovarian was -5.7% (active); with OVCAR-5 ovarian, 31.1%; with OVCAR-4 ovarian it was 52.7%; in the assay with SK-OV-3 ovarian, 109%; with IGROV1 ovarian, -52.8% (active); in the assay on HS 578T breast, 73.8%. For the same compound, the growth in the assay on NCI/ADR-RES ovarian is 9.38% (active).

As to `C#C[C@]1(O)CC[C@H]2[C@@H]3CC=C4c5sc(Nc6ccc(OC)nc6)nc5CC[C@]4(C)[C@H]3CC[C@@]21C`, the growth with SK-MEL-2 melanoma is 68%; with EKVX NSCLC, 48.7%; in the assay with SN12C renal, 70.5%; in the assay with UO-31 renal, 32.6%; in the assay on TK-10 renal, 124%; in the assay with ACHN renal, 33.4%. In addition, the growth in the assay on CAKI-1 renal is 23.8%; in the assay with A498 renal, 25.9%; in the assay on CCRF-CEM leukemia, 8.55% (active); with MOLT-4 leukemia, 3.4% (active); in the assay with SR leukemia it was 7.7% (active); in the assay on RPMI-8226 leukemia, -21.7% (active). For the same compound, the growth is 27.7% with OVCAR-8 ovarian; 83.9% in the assay with OVCAR-5 ovarian; 76.1% in the assay on OVCAR-4 ovarian; 44.4% with SK-OV-3 ovarian; 29.7% in the assay with IGROV1 ovarian; 3.53% (active) in the assay on HS 578T breast. Further, the growth with NCI/ADR-RES ovarian is 59%.

On to `Cc1ccc(NC(=O)c2ccc(CN3CCN(C)CC3)c(C(F)(F)F)c2)cc1Oc1ccc(-c2[nH]nc3ncnc(N)c23)cc1`, for which the growth is 84.1% with SK-MEL-2 melanoma; 109% in the assay on EKVX NSCLC; 80.7% in the assay with SN12C renal; 83% in the assay with UO-31 renal; 119% with TK-10 renal; 83% in the assay with ACHN renal. For the same compound, the growth in the assay on CAKI-1 renal is 92.1%; in the assay on A498 renal it was 113%; in the assay on CCRF-CEM leukemia it was 8.05% (active); in the assay with MOLT-4 leukemia, 43%; in the assay on SR leukemia, 2.87% (active); with RPMI-8226 leukemia it was 18.1%. Also, the growth is 94.5% in the assay on OVCAR-8 ovarian; 95.3% in the assay with OVCAR-5 ovarian; 90.7% in the assay with OVCAR-4 ovarian; 97% with SK-OV-3 ovarian; 82.7% in the assay with IGROV1 ovarian; 113% in the assay on OVCAR-3 ovarian. For the same compound, the figures for the growth in the assay on HS 578T breast and in the assay with NCI/ADR-RES ovarian were 72.8% and 52%, respectively.

For `O=C1c2c(c3c4cccnc4[nH]c3c3ccc4ccccc4c23)C(=O)N1CCN1CCOCC1`, the growth with SK-MEL-2 melanoma was 98.4%; in the assay with EKVX NSCLC, 86.7%; with SN12C renal, 68.4%; in the assay on UO-31 renal it was 54.5%; in the assay on TK-10 renal, 112%; with ACHN renal, 41.3%. The growth with CAKI-1 renal is 46.2%; in the assay with A498 renal, 69%; with CCRF-CEM leukemia it was 23.9%; in the assay with MOLT-4 leukemia, 7.9% (active); in the assay with SR leukemia, 21.8%; in the assay with RPMI-8226 leukemia it was 42.5%. The growth was 47.2% with OVCAR-8 ovarian; 98.3% in the assay with OVCAR-5 ovarian; 84.4% in the assay with OVCAR-4 ovarian; 86.9% in the assay with SK-OV-3 ovarian; 57.7% in the assay on IGROV1 ovarian; 82.1% in the assay on HS 578T breast. Moreover, the growth in the assay on NCI/ADR-RES ovarian is 47%.

On to `Cc1nn(-c2ccccc2)cc1/C=N/Nc1nc(Nc2ccccc2)nc(Nc2ccc(S(N)(=O)=O)cc2)n1`, for which the growth was 54.8% in the assay on SK-MEL-2 melanoma; 18.8% with EKVX NSCLC; 0.245% (active) with SN12C renal; -4.7% (active) with UO-31 renal; 44.5% in the assay on TK-10 renal; 0.841% (active) with ACHN renal. Further, the growth with CAKI-1 renal was -27.8% (active); in the assay on A498 renal it was -30.3% (active); in the assay on CCRF-CEM leukemia, 8.85% (active); in the assay on MOLT-4 leukemia it was 6.35% (active); in the assay on SR leukemia, 33.6%; in the assay on RPMI-8226 leukemia, -23.1% (active). Also, the growth with OVCAR-8 ovarian was 18.2%; in the assay with OVCAR-5 ovarian, -13.2% (active); with OVCAR-4 ovarian, 14.9%; in the assay on SK-OV-3 ovarian, 50.5%; with IGROV1 ovarian, 13.1%; in the assay with OVCAR-3 ovarian it was -31.1% (active). Further, the growth is 13.8% in the assay on HS 578T breast and 76.4% in the assay on NCI/ADR-RES ovarian.

In the case of `COc1ccc(-c2nc(SCC(C)C)nc(N/N=C\c3cccc([N+](=O)[O-])c3)c2C#N)cc1`, the growth was 86.2% with SK-MEL-2 melanoma; 47.7% in the assay on EKVX NSCLC; 43.3% with SN12C renal; -36.4% (active) with UO-31 renal; 91.4% in the assay with TK-10 renal; 8.66% (active) in the assay on ACHN renal. In addition, the growth is 31.8% in the assay on CAKI-1 renal; 47.6% in the assay with A498 renal; 80.9% in the assay with CCRF-CEM leukemia; 75.1% in the assay on MOLT-4 leukemia; 43.5% in the assay with SR leukemia; 66.9% with RPMI-8226 leukemia. The growth was 25.5% in the assay with OVCAR-8 ovarian; 71.5% with OVCAR-5 ovarian; 38.7% with OVCAR-4 ovarian; 74% in the assay with SK-OV-3 ovarian; 31.4% in the assay on IGROV1 ovarian; 43% in the assay on HS 578T breast. For the same compound, in the assay with NCI/ADR-RES ovarian, the growth is 51.5%.
